This note sets out measurements from the supplement of paper PMC6555819.

The subject of the experiment is VDR:RXRa (NR concentration 270 nM, RXRa partner concentration 90 nM). Nature of the experiment: PBM binding z-score (relative to random genomic background probes); higher = stronger binding; sequences stand for … in GC…GCGATTGACAGCGTAGAATGAAGG
The procedure:
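Protein-binding microarray (Agilent 4x180K custom design, double-stranded 60-nt probes: 5' GC cap, 34-nt variable region, 24-nt constant primer region; full probe sequence given). Purified or IVT nuclear receptor:RXRα heterodimers (3:1 NR:RXRα, mostly 270:90 nM) or homodimers were incubated for 1 h in PBS with 2% milk and no ligand, then detected with Alexa488 antibodies. Fluorescence from o1-orientation probes (~5 replicates averaged) was converted to z-scores against 500 random hg19 background probes. Variable regions are seed direct-repeat (DR0–DR5) sites, all their single-nucleotide variants and half-site ablations.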
Sequence ATCGAAAGGTCGAAGGTGAGTATTCCCACCCGAA gave a PBM binding z-score of 2.58. CAAACTAGGCCAAGAGGTCAAAGTCCGCTTCCCG gave a PBM binding z-score of 4.94. To CGTCCAAGGTCAATGCTAGGTCATTGAAAGCATT belongs 5.84; to ACCTACGGGTCAACGAGGTTATAGCACGCGTATA, 7.64; to TCAGACAGGTGAAGGTAAGTCAGGTACGCAGTCG, 0.301. As for CCAAGTAGGTTATGGGGCATTCAGGCAACGGTGA, the PBM binding z-score was -0.0794. To GCTCGGAGGACAAGGTCAGTGCTTTGTCCGTAGA belongs 1.19. The result for TAGACTAGGTCATGCGGGCCAGTATAGTGTCGGC reads 2.46; that for CCGACTGGGGCATAAGGTTACCAGAAGCCAGCCC, 0.214; that for TCTAGTTGGTCACGGAGGTCACACATGACGGGTA, 5.83. The result for TAACCTAGGTCATGGGCCAGTATACCACGCGAAC reads 2.88; that for CGTCCAAGGTCCAGGTCAGTGAAAGAGACTCGAA, 0.373; that for TAGACTAGGTCATTCAGGGGCCAGTATAGAAAGC, 2.48.

On to GTACCAAGGTGAATAGTTCGTTGATGAGTAGGCG, for which the PBM binding z-score was 0.251. The result for TCATATAGGTAAAAGGTGAAAGTTGGTGTGGTAA reads 1.88; that for ACTATTAATTGACTTAGGGCAACCGATACGACGC, 0.425.

TCATATAGGCAAATGCTAGGTGAAAGTCCGATCT: the PBM binding z-score worked out at 0.571.

TAGCATAGGTCAGATCGGGCCAGTATACGCTATA displayed a PBM binding z-score of 1.77. The result for CGTCCAAGGTGAATGCTAGGTCAGTGAAAGCATT reads 0.559. Consider TAGCCTAGGTCATTCAAGGGCCAGTATAGAAAGC, for which the PBM binding z-score is 2.89.

The sequence CCAAGCAGGCCAATCTGGGTCACTCAAGGCTTGA gave a PBM binding z-score of 0.733.

As for ACTAGCAGGCCAAGGGACACTCAAGATTAGTCCG, the PBM binding z-score was -0.487.

The sequence CCTTACGGGTCACTGACAGGTTCTAGCATTTGGA registered a PBM binding z-score of 3.36. Sequence CTCGAAAGCTCGTGCTCAGGTGAGTATACCAAAC registered a PBM binding z-score of -0.8. In turn, ATATGTAGGTTATCGGGGCATTCAGTTTGCGCAT showed a PBM binding z-score of 2.27.

Take TCTGCTAAGTCAGTTGGTCAGCTAACGAGCTGCC: the PBM binding z-score was -0.514. To TGAGTGAGGTTATAAGATCAGGGAACGTTGCAAA belongs 0.806.

As for AGTCAAAGTACAGGACGAGGTAACGTAAAGCACG, the PBM binding z-score is -0.143. To CCTGCTTGGTCAATGGTCAGCTAAAGCAGCTCGC belongs -0.576; to TGTCAAAGTTCAAAGGTAACGAAAGTATCCACAC, 5.07; to TGAATGAGGTTAGAAGATCAGGGAACGTTGCAAA, 0.0983. CGAACGAGGGCATGAGTTTATAGCAAATGCCGAT: the PBM binding z-score was 3.02. In turn, CCTTACGGGGCACGAGGTTATAGCACGACGAGCG displayed a PBM binding z-score of 0.986. To CCTACAGGGCCATTCAGAGGTCATTGATCATATG belongs 4.57; to TCTGCTAGGTCAACGATGGTCAGCTATTCTGCTA, 1.71. Consider TAGCCTAGGTAATGGGCCAGTATACCACGCGAAC, for which the PBM binding z-score was -0.466.

For the sequence AGAATGAGGGTATACGTAGATCAGGGAAGAAAGT, the PBM binding z-score was 0.239.

For GCGACTGGGGCAAAGCAGGTTACCATTAGGTTGG, the PBM binding z-score is -0.0809. To TCATATAGATAAACAGGTGAAAGTCCGTAAGTTA belongs 1.18; to GGAACGAGGGTAAGTTGATAGCAGAGTTTGATGG, -0.217.
